The results in this text go back to PubChem BioAssay AID602281 (The Scripps Research Institute Molecular Screening Center, 2012).

Structures are written as SMILES. The campaign covered roughly 360,000 compounds. About 2,900 (0.81%) were called active. What follows is part of a selection rich in actives, with near analogues and random picks from the rest. A number with no mark means an inactive call.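 Rule for the calls: active = inhibition above the mean inhibition across every tested compound plus 3 SD (cut at about 22% in these data); inactive = the rest.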

Broadly, the inhibition is the change of the read-out against control, counted positive when it falls.

Chain of Perilipin-5 (Homo sapiens) + 1-acylglycerol-3-phosphate O-acyltransferase ABHD5 (Homo sapiens) (Q00G26 whole entry, looked up): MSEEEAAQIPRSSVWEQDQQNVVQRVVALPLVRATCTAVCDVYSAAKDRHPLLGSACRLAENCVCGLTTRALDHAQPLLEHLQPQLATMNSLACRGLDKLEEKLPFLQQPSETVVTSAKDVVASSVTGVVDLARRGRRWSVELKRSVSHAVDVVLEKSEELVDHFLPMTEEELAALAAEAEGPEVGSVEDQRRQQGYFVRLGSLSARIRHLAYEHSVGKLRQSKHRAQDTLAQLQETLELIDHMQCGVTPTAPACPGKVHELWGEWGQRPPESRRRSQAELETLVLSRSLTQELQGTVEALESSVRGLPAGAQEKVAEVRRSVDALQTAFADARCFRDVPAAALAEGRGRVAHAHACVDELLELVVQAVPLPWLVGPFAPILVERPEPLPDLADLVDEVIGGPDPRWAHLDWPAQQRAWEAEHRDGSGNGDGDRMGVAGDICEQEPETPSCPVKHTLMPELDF
Chain of Perilipin-5 (Homo sapiens) + 1-acylglycerol-3-phosphate O-acyltransferase ABHD5 (Homo sapiens) (Q8WTS1 whole entry, looked up): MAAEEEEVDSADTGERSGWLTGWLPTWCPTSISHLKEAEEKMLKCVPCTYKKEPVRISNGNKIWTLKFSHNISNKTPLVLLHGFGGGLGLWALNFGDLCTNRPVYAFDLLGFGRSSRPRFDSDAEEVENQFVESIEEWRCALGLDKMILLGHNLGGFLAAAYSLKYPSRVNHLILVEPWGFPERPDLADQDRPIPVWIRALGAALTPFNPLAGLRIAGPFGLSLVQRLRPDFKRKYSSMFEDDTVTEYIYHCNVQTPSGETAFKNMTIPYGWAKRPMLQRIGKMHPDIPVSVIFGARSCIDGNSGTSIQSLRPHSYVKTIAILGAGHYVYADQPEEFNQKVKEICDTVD

The assay concerns the target Perilipin-5 (Homo sapiens) + 1-acylglycerol-3-phosphate O-acyltransferase ABHD5 (Homo sapiens) (UniProt Q00G26+Q8WTS1). Description: blockers of ABHD5 binding to perilipin-5 – cell lysate, split luciferase complementation, luminescence, primary screen (AID 602281).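 Note: 0% = DMSO only wells and the 100% control is not disclosed.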 Conditions: Split G. princeps luciferase complementation, 4 h, at 4 µM, stronger effect = higher value.
As to `Cc1cc(C)c(NC(=O)C[N+](C)(C)CC(O)COc2cccc3ccccc23)c(C)c1` (stereo not drawn), the inhibition is 33% (active).
Turning to `CC(=O)c1ccc(NC(=O)CCc2nnc3ccc(NCc4ccco4)nn23)cc1`, the inhibition is 27.9% (active).
The result for `CCN(CC)c1ccc(NC(=O)c2ccc(Cl)nc2)cc1` reads -1.77%; that for `COC(=O)c1ccc(COC(=O)C2CCN(S(=O)(=O)c3c(Cl)cccc3Cl)CC2)o1`, 1.49%; that for `Cc1ccc(S(=O)(=O)N2CCC(C(=O)N[C@@H](C)C(=O)NCCc3ccccc3)CC2)cc1`, -6.43%.
As for `Cc1ccc(S(=O)(=O)N[C@H](CO)C(C)C)cc1`, the inhibition is 2.76%.
The result for `COC(=O)[C@@H]1CCCN1C(=O)c1cc(COc2cccc3cccnc23)on1` reads -0.57%; that for `O=C1CCCC(O)=C1N=Nc1ccc2ncsc2c1`, -5.19%.
Under `CC[C@@H](C)[C@@H]1CN([C@@H](C)CN2CCC[C@H]2CN2C(N)=NC[C@H]2C(C)C)C(=N)N1CCc1ccc(Cl)c(Cl)c1` stands 11.4%; under `N#C/C(=C(\O)C(F)(F)F)c1nnc2n1CCCCC2`, 4.79%.
Under `CCC(C(=O)NC(C)(C)C)n1c(-c2ccccc2)nc2ccccc21` (stereo not drawn) stands 9.54%; under `CCC1(c2ccccc2)NC(=O)N(CC(=O)c2ccc3c(c2)OCO3)C1=O` (stereo not drawn), 6.66%.
As for `N#Cc1ccc(C2N=C(c3ccccc3)NO2)cc1` (stereo not drawn), the inhibition was 5.57%.
Take `O=C(NNC(=O)c1ccc(Cl)nc1)c1ccc(Br)cc1`: the inhibition is -5.62%.
The result for `COc1cccc2sc(N(CCCN(C)C)C(=O)C(c3ccccc3)c3ccccc3)nc12` reads 43.5% (active).
Consider `CC1(OC(=O)C2CCCC2)C(=O)C=C2C=C(c3ccc(C#N)cc3)OC=C2C1=O` (stereo not drawn), for which the inhibition was 22.6% (active).
Regarding `CCn1c(SCC(=O)Nc2cc(C)ccc2C)nnc1-c1cnccn1`, the inhibition is 7.43%.
For the compound `CSc1nc(-c2ccccc2)nc(C(Cl)Cl)n1`, the inhibition was -6.27%.
The result for `O=C(Nc1nonc1-c1ccc(Cl)cc1)c1ccco1` reads -2.13%; that for `CC(=O)Oc1ccc(C)cc1N1C(=O)c2ccc(C(=O)O)cc2C1=O`, 0.33%.
With `O=C1C=CC(=O)N1c1ccc(N2CCCCC2)cc1`, the inhibition was 29% (active).
Consider `Cc1cc(NC(=O)COC(=O)COc2ccc(Cl)cc2C)c([N+](=O)[O-])cc1C`, for which the inhibition is 4.5%.
Turning to `Cc1cccc(C)c1NC(=O)C(c1cccc2ccccc12)n1c(=O)c(-c2ccco2)nc2ccccc21` (stereo not drawn), the inhibition is 71.4% (active).
Under `CCn1cc(C(=O)N2CC(C)CC(C)C2)c(=O)c2cc(S(=O)(=O)N3CCCC3)ccc21` (stereo not drawn) stands -1.5%.
As to `Fc1cccc(Cc2c(-c3ccc(Cl)cc3)nc3ccc(Cl)cn23)c1`, the inhibition is 11.5%.
Under `O=C(NCCN1CCN(C(=O)c2cccc([N+](=O)[O-])c2)CC1)C(=O)NCc1ccc(Cl)cc1` stands 12.1%; under `COc1ccc(C2SCCN2S(=O)(=O)c2ccccc2)cc1OC` (stereo not drawn), -4.96%.
Turning to `Cc1ccc2c(c1)N(CC(=O)N1CCC(C)CC1)C(=O)c1cccnc1O2`, the inhibition is -5.07%.
Under `COc1cccc(NCCC(=O)c2cccc([N+](=O)[O-])c2)c1` stands -2.37%; under `C/C(=C\c1ccccc1)C1NC(=O)c2c(sc3c2CCCC3)N1` (stereo not drawn), -8.89%; under `O=C1/C(=C\c2ccc([N+](=O)[O-])cc2)CS(=O)(=O)C/C1=C/c1ccc([N+](=O)[O-])cc1`, 76.2% (active).
Under `Cc1nn(C)c(C)c1C(C)NC(=O)c1ccc(OC2CCN(Cc3ccccn3)CC2)cc1` (stereo not drawn) stands 11.1%; under `CCOc1ccc(NC(=O)C(C)N2C(=O)c3ccccc3C2=O)cc1` (stereo not drawn), -3.97%; under `CCC(=O)N1CCc2cc(Br)c(S(=O)(=O)NCCN3CCCCC3CC)cc21` (stereo not drawn), 6.34%.
Under `CN(CC1CCCN(CCc2cccc(C(F)(F)F)c2)C1)C(=O)c1ccc2nc[nH]c2c1` (stereo not drawn) stands -0.06%; under `CC(C)n1cnc2c(NCc3ccccc3)cc(OCC3CCN(C)CC3)cc21`, 52.1% (active).
As to `O=C(Cn1cc(C(=O)C2CC2)c2ccccc21)Nc1ccccc1Cl`, the inhibition was -0.4%.
`Cc1nc(-c2ccc(Cl)cc2)sc1C(=O)CBr`: the inhibition was 9.2%.
For the compound `Cc1ccc(SC(C)C(=O)NCc2ccc(F)cc2)cc1` (stereo not drawn), the inhibition was -1.06%.
Under `COc1cc(C2/C(=C(\O)c3ccc4c(c3)CC(C)O4)C(=O)C(=O)N2Cc2ccco2)ccc1O` (stereo not drawn) stands 11.1%.
Consider `CCOc1ccc(N(CC(=O)NCCc2ccc(OC)cc2)S(C)(=O)=O)cc1`, for which the inhibition is -0.93%.
For `CC(=O)Nc1ccc(NC(=O)CC2CCCC2)cc1`, the inhibition was 1.52%.
In the case of `COc1ccc(C(C(=O)NCc2ccccc2)n2c(=O)c(-c3ccccc3)nc3ccccc32)cc1` (stereo not drawn), the inhibition is 18.6%.
In the case of `C=CCNC(=O)/C=C/c1ccc(C(C)C)cc1`, the inhibition is -1.9%.
As for `CCO[C@H]1OC(C(=O)Nc2ccccc2)=C[C@@H](C2CC2)[C@@H]1CCCO`, the inhibition is -3.76%.
For `CC1(C)CCSC(/C=C/c2ccccc2)=N1`, the inhibition is 40.5% (active).
Under `CCC(C(=O)OCCN(CC)CC)c1ccccc1` (stereo not drawn) stands 49.6% (active); under `Cc1ccc(C(=O)Cc2nnc(C)s2)cc1`, 10.8%.
For `COC(=O)c1c(C)oc2ccc(N(C(=O)Oc3ccccc3)S(=O)(=O)c3ccccc3)cc12`, the inhibition is -1.45%.
The result for `O=C(Nc1nc(-c2ccco2)c(-c2ccco2)s1)c1ccco1` reads 25.3% (active); that for `CC1CCCN(CC(=O)Nc2cc(Cl)ccc2Oc2ccccc2)C1` (stereo not drawn), -6.16%.
The result for `O=C(CCN1CCc2ccccc2C(O)(c2ccccc2)C1)c1ccc2c(c1)OCCO2` (stereo not drawn) reads 40.8% (active); that for `COc1ccc(C(=O)C(OP(=O)(OC)OC)c2ccccc2OC)cc1` (stereo not drawn), 0.08%; that for `Cc1ccc(OCC(=O)c2cc(C)n(Cc3ccco3)c2C)c([N+](=O)[O-])n1`, 4.39%.
Take `O=C(NCc1ccco1)c1cnn2c(C(F)(F)F)cc(-c3ccco3)nc12`: the inhibition is 3.22%.
Turning to `CCN1C(=O)/C(=C2\SC(N3CCCCC3)=NC2=O)c2ccccc21`, the inhibition is -2.55%.
The result for `Cc1cc2c(c(=O)n1Cc1ccco1)C(c1ccccc1)C(C#N)=C(N)O2` (stereo not drawn) reads 36.4% (active); that for `c1ccc(-c2c[nH]c(-c3ccccc3)c2)cc1`, -5.36%; that for `Cc1ccc(NC(=O)Cn2c(C)csc2=O)cc1`, 0%.
As for `CN(C)c1cc(N)c2ccccc2n1` (tested in a mixture with another compound), the inhibition was -3.32%.
Take `Cc1ccc(Cc2c(-c3ccccc3)nc3ccc(Cl)cn23)cc1`: the inhibition was -3.87%.
For the compound `O=C(CCNS(=O)(=O)c1ccccc1C(F)(F)F)Nc1ccncc1`, the inhibition is 3.18%.
The result for `CCN(CC(=O)Nc1ccc(Cl)c(S(=O)(=O)N(C)C)c1)Cc1nc2ccccc2c(=O)[nH]1` reads -4.43%; that for `Cc1cccc(NC(=O)c2nc(S(=O)(=O)Cc3ccccc3)ncc2Cl)c1`, 72.4% (active).
The result for `OC1CSc2nc3ccccc3n2C1` (stereo not drawn) reads 1.22%; that for `O=C(Cc1ccccc1)N1CCN(S(=O)(=O)c2ccc([N+](=O)[O-])cc2)CC1`, 1.18%; that for `CCOc1ccc(NC(=O)CN(C)CC(=O)Nc2cccc(Cl)c2C)cc1OCC`, -2.27%.
Under `Cc1cccc(NC(=O)c2ccc(OCC(=O)NCc3ccccc3)cc2)c1C` stands -5.25%; under `Cc1cccc(NS(=O)(=O)c2ccc(C)c(C(=O)NCc3cccnc3)c2)c1`, 3.74%.
Regarding `O=C(COC(=O)c1ccc(F)c(S(=O)(=O)N2CCOCC2)c1)NCc1ccc2c(c1)OCO2`, the inhibition is 2.94%.
In the case of `CC(C)CCOc1ccc(C(=O)C[N+]2(C)CCOCC2)cc1`, the inhibition is 1.19%.
Consider `N#Cc1ccccc1S(=O)(=O)N1CCN(Cc2c(O)ccc3ccccc23)CC1`, for which the inhibition is 27.7% (active).
On to `O=C(CSc1nnc(-c2cccnc2)n1Cc1ccco1)c1ccc(Cl)cc1`, for which the inhibition was 22.5% (active).
Under `COc1ccc(CCNC(=O)Nc2ccc3c(c2)c(=O)n(C)n3C)cc1OC` stands 3.03%; under `Cc1cc(SCC(=O)NCCN2C(=O)CSC2=O)nc2ccccc12`, 1.93%; under `Cc1c(CCO)sc[n+]1CC(=O)OC12CC3CC(CC(C3)C1)C2`, -1.3%.
Turning to `COc1ccc(CN2CCC(C)(Oc3cccc(F)c3)C2)c2ccccc12` (stereo not drawn), the inhibition is 1.04%.
For `O=C(Nc1ccccc1)c1nnsc1S(=O)(=O)c1ccc(Cl)cc1`, the inhibition is 58.3% (active).
Under `CN(CC(=O)Nc1cccc2c1CCCC2)S(=O)(=O)c1ccc(Cl)cc1` stands 4.76%; under `C[C@H](NC(=O)c1[nH]cnc1C(=O)Nc1nccs1)c1ccccc1`, 1.59%.
The result for `Cc1ccnc(NC(=O)CCC(=O)N(CC(=O)NCCc2ccccc2)Cc2cccs2)c1` reads 1.17%; that for `COc1ccccc1CNS(=O)(=O)c1cc(C(=O)NCc2ccccn2)c(Cl)cc1Cl`, 2.36%.
Regarding `Cc1ccc(C(c2sc3nc(C)nn3c2O)N2CCN(c3ccccc3)CC2)cc1` (stereo not drawn), the inhibition was 2.33%.
Under `O=c1[nH]c(/C=C\c2cccc(C(F)(F)F)c2)nc(O)c1[N+](=O)[O-]` stands 42.7% (active).
Consider `CCCc1cc(-c2n[nH]c(=S)n2CC)c2ccccc2n1`, for which the inhibition was -2.69%.
The result for `CC(=O)N(c1ccc2oc(=O)sc2c1)S(=O)(=O)c1ccc(C)cc1` reads 36.7% (active); that for `Cc1[nH]c(C)c(S(=O)(=O)N2CCN(c3cccc(C(F)(F)F)c3)CC2)c1C(=O)N1CCCCC1`, -3.87%; that for `O=C(c1cc2sccc2n1Cc1ccc(F)cc1)N1CCc2ccccc21`, -4.45%.
Regarding `Nc1nc(NC(=O)/C=C/c2ccccc2)nn1-c1ccccc1`, the inhibition was 3.41%.
`Cn1cc(S(=O)(=O)N2CCN(c3ccc(F)cc3)CC2)c(=O)n(C)c1=O`: the inhibition is 2.58%.
For the compound `S=C(Nc1ccc(Br)cc1Cl)N1CCC2(CC1)OCCO2`, the inhibition is -3.87%.
As to `Cc1ccc(NC(=O)CCC(=O)c2ccc(Br)cc2)cc1`, the inhibition was 4.03%.
The result for `Cc1nc2sc(C(c3ccco3)N3CCC4(CC3)OCCO4)c(O)n2n1` (stereo not drawn) reads 22.7% (active).
